The target of assay [1] is Cytochrome P450 3A4 (Homo sapiens) (UniProt P08684). The assay is described as follows: qHTS Assay for Activators of Cytochrome P450 3A4 (AID 885). Also: nearly all actives have a fitted effect of over 65% in size. In short, it runs like this: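 Using 20nM recombinant human CYP3A4 in potassium phosphate (200mM), substrate Luciferin-PPXE at 25uM, luminescent luciferin detection followed a 60-min RT NADPH reaction; data scaled to 57 uM ketoconazole.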
(In qHTS, concentration-response curves come from the screen itself.)

The nature of assay [2]: Confirmation and Secondary Assay for Modulators of Hemoglobin Beta Chain Splicing at IVS2 705 locus (AID 930).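 Also: HeLa cells stably expressing the EGFP-705 splicing reporter; GFP fluorescence per well restored by corrected splicing of the IVS2-705 intron in EGFP; % of control where 0% means no effect.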 The method, boiled down: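 Stable HeLa line with EGFP disrupted by mutant beta-globin intron 2 (705). Overnight attachment, then 2 days of compound at 37C, 5% CO2. Signal: peak GFP intensity summed over objects 5-250 µm.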
A short description of assay [3]: qHTS Assay for Lipid Storage Modulators (AID 1519; calls by dose curve; as to activity change, negative = inhibition: % is scaled to controls: 0 for no effect and ±100 for the full control effect). Conditions: Drosophila S3 cells, BODIPY lipid droplet/cell ratio, laser cytometry, cells loaded with oleic acid; for activity change, negative = inhibition: at 57.5 µM (top of the series). In short, it runs like this: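 Cells seeded at 5,000 per well were treated with compounds over a concentration series and loaded with oleic acid (400 uM, as added). Lipid droplet fluorescence (488 nm excitation, 500-530 nm channel) was read by laser-scanning cytometry and normalized to 20 uM Triacsin C.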

In assay [4] the target is Rap guanine nucleotide exchange factor 3 (Homo sapiens) (UniProt O95398). The assay is described as follows: Confirmatory qHTS for antagonist of cAMP-regulated guanine nucleotide exchange factor 3 (EPAC1) (AID 1645880). Also: nearly all actives have a fitted effect of over 55% in size. Also: potency is read from the fitted curve at half-maximal effect. The method, boiled down: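 Released BODIPY-GDP fluoresces less than Rap1-bound BODIPY-GDP; the signal is followed at 480/540 nm at 5-min intervals over 30 min, after 5 min at room temperature. Reactions contain 100 nM EPAC1, 250 nM RAP1B-BODIPY-GDP and 50 uM GDP; results are normalized to ATA and DMSO.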
Rap guanine nucleotide exchange factor 3 (Homo sapiens), sequence (O95398 whole entry, looked up): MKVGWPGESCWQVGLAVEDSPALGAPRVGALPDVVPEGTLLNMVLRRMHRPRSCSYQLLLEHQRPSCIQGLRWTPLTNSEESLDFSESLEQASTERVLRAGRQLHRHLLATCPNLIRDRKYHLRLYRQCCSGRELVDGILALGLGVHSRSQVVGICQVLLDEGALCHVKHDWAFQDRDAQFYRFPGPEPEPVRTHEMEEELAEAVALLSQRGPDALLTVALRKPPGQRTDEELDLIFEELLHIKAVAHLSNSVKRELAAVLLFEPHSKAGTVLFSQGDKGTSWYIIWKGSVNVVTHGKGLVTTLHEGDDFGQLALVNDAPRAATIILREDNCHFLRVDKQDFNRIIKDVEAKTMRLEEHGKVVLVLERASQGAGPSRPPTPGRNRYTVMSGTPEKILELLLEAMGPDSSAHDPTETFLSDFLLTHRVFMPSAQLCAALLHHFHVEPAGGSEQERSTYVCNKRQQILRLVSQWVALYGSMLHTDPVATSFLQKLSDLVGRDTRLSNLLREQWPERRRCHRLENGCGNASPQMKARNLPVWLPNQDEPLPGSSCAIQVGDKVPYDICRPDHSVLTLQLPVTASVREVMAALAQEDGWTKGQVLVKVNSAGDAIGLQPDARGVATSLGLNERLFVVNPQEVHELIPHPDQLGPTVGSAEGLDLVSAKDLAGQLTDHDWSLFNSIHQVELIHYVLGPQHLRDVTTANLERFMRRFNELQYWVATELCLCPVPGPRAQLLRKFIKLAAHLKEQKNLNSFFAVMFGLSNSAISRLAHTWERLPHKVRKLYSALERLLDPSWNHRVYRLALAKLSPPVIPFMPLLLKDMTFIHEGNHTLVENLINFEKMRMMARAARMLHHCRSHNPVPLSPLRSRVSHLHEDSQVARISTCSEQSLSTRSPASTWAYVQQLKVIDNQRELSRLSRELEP

Assay [5] shares this target. Briefly: Confirmatory qHTS for agonist of cAMP-regulated guanine nucleotide exchange factor 3 (EPAC1) (AID 1645881).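 Also: EPAC1 catalysed release of BODIPY-GDP from Rap1B seen as fluorescence loss; 100% = effect of cAMP agonist control; nearly all actives have a fitted effect of over 75% in size.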
For assay [6], the target named is Rap guanine nucleotide exchange factor 4 (Homo sapiens) (UniProt Q8WZA2). The assay is described as follows: Confirmatory qHTS for agonist of cAMP-regulated guanine nucleotide exchange factor 4 (EPAC2) (AID 1645884).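 Also: nucleotide exchange releases bodipy-GDP from Rap1 and this lowers its fluorescence; % is scaled to controls: 0 for no effect and ±100 for the full control effect; nearly all actives have a fitted effect of over 65% in size.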
Rap guanine nucleotide exchange factor 4 (Homo sapiens), sequence (Q8WZA2 whole entry, looked up): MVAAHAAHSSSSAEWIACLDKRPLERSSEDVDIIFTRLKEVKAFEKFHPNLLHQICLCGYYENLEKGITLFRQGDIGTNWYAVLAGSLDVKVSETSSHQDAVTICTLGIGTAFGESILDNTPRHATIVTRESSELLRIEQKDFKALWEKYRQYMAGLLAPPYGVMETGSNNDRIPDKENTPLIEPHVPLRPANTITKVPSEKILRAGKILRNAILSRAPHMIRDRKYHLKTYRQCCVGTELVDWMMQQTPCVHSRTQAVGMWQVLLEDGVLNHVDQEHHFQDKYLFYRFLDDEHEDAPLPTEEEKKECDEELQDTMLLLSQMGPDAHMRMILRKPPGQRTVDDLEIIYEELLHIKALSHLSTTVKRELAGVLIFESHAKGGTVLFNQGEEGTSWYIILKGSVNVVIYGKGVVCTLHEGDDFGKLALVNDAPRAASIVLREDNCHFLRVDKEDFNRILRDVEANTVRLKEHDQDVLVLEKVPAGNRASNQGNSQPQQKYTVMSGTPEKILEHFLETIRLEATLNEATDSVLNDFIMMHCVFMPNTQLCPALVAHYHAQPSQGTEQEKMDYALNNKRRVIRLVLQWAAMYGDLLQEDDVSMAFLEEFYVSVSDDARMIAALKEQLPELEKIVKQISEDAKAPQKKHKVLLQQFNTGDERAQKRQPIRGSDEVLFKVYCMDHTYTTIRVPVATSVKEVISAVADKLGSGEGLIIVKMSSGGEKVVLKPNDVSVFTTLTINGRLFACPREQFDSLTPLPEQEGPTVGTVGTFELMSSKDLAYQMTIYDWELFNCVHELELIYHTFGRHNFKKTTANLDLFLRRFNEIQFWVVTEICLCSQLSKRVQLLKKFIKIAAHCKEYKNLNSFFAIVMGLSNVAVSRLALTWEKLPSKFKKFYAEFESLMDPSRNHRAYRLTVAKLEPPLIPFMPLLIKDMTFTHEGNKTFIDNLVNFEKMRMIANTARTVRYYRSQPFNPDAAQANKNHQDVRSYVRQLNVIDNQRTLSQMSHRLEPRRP
In assay [7] the target is Cytochrome P450 3A4 (Homo sapiens) (UniProt P08684). Briefly: qHTS Assay for Inhibitors and Substrates of Cytochrome P450 3A4 (AID 884). Also: nearly all actives have a fitted effect of over 50% in size. Also: potency is read from the fitted curve at half-maximal effect. As to activity change, negative = inhibition: % is scaled to controls: 0 for no effect and ±100 for the full control effect. The method, boiled down: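 Luminescent readout of luciferin produced by CYP3A4 (20 nM) dealkylation of Luciferin-PPXE, 25 uM (its KM). NADPH-driven reaction ran 60 min at RT after 10 min compound preincubation; data scaled to 57 uM ketoconazole as 100% inhibition.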

Assay [8] concerns the target Rap guanine nucleotide exchange factor 4 (Homo sapiens) (UniProt Q8WZA2). Briefly: Confirmatory qHTS for antagonist of cAMP-regulated guanine nucleotide exchange factor 4 (EPAC2) (AID 1645885). Also: % is scaled to controls: 0 for no effect and ±100 for the full control effect; nearly all actives have a fitted effect of over 25% in size.
A short description of assay [9]: Confirmation and Secondary Assay for Modulators of Hemoglobin Beta Chain Splicing at IVS2 654 locus (AID 910).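 Also: HeLa cells stably carrying EGFP split by mutant beta-globin IVS2-654 intron; % of control where 0% means no effect.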 In short, it runs like this:
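HeLa cells stably expressing EGFP interrupted by β-globin IVS2-654 intron, seeded overnight in Opti-MEM/2% FCS, then treated 2 days at 37 °C. Restored splicing read as total peak GFP intensity per well by laser scanning cytometry (488 nm excitation, 500–520 nm emission); 500 nM antisense PNA as control.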

In assay [10] the target is Ubiquitin carboxyl-terminal hydrolase 1 (Homo sapiens) (UniProt O94782). Briefly: Inhibitors of USP1/UAF1: Pilot qHTS (AID 504865).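 Also: rhodamine fluorescence freed from ubiquitin-rhodamine substrate followed over time; top concentration of the series differs between compounds; % is scaled to controls: 0 for no effect and ±100 for the full control effect; nearly all actives have a fitted effect of over 35% in size.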 In short, it runs like this: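 USP1/UAF1 complex at 1 nM preincubated 15 min at room temperature with compound, then Ub-Rho substrate added at 150 nM final. Fluorescence (480/540 nm) read kinetically in 50 mM HEPES pH 7.8, 0.5 mM EDTA, 1 mM TCEP, 0.1 mg/ml BSA, 0.01% Tween-20.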
Ubiquitin carboxyl-terminal hydrolase 1 (Homo sapiens), sequence (O94782 whole entry, looked up): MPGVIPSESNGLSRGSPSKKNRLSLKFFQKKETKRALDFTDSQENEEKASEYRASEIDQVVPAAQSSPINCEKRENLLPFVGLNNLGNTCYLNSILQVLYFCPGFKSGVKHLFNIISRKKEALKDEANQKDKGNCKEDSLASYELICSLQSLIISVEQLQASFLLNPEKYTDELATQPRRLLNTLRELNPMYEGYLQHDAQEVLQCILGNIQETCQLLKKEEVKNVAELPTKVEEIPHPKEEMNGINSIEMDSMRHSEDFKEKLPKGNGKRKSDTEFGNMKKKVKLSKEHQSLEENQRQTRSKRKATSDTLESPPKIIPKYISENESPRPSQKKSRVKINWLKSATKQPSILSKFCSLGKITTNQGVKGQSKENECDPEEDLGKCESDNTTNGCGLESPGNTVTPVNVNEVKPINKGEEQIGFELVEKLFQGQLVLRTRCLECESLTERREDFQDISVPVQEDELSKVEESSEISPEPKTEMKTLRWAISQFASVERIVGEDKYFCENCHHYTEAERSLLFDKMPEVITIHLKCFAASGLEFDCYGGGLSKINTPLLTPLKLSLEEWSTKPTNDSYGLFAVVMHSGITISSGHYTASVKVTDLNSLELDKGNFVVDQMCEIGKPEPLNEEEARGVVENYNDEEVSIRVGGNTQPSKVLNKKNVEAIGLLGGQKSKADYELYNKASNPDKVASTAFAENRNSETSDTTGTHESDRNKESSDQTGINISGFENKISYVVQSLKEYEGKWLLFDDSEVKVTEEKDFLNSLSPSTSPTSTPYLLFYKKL

The mark [11] stands for this setting: measured here: cell count channel max response.
Where [12] appears, read: measured here: lipid channel max response.

SMILES strings stand for the structures. Records with an inconclusive call do not appear. Activity calls are given as the source filed them. Unless noted, calls follow the shape of the dose curve; as a rule, active = well fitted curve in the direction sought with a large enough effect; inconclusive = small, poorly fitted or top-dose-only effect, or another doubt; inactive = no such curve, though single readings can be large; an effect the other way counts as inactive or inconclusive.

Cytochrome P450 3A4 (Homo sapiens), sequence (P08684 whole entry, looked up): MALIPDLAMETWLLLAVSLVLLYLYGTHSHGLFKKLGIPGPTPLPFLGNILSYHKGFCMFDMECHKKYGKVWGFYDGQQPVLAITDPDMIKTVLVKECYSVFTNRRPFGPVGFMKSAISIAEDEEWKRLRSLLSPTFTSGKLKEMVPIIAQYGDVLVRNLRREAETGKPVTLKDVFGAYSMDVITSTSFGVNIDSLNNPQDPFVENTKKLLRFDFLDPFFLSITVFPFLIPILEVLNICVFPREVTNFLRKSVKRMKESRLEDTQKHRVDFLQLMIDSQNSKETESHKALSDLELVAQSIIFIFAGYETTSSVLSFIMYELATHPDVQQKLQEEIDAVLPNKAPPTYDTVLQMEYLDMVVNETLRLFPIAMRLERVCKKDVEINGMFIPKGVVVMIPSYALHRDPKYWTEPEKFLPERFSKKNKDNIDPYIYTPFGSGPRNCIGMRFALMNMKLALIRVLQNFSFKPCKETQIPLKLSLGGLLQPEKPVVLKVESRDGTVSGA

Take `COc1ccc2c(c1)OCC(Cc1ccc(OC)c(OC(C)=O)c1)C2=O` (stereo not given): the Potency entry in assay [1], in [4], in assay [5] and in assay [6] was “inactive” throughout. The outcome in assay [2] was inactive. In addition, the activity change, negative = inhibition in assay [3] was 2.81% (inactive). The max response is 1.86% in [3] (setting [11]) and -2.44% in [3] (setting [12]).

Regarding `O=c1cc(-c2ccc(O)c(O)c2)oc2cc(OC3OC(CO)C(O)C(O)C3O)cc(O)c12` (stereo not given), the Potency result in assay [7], in [5], in [6] and in assay [8] was “inactive” each time. Also, the activity change, negative = inhibition in assay [3] is 7.95% (inactive). Further, the max response in assay [3] (setting [11]) came out at 6.89%; in assay [3] (setting [12]) it was 11.2%. In addition, the Potency in assay [4] is 7.03 µM (active).

On to `COc1ccc2c(c1)OC/C(=C/c1ccc(O)c(O)c1)C2=O`, for which the Potency in assay [7] is 31.6 µM (active). For the same molecule, the Potency result in [1], in assay [9], in assay [10], in assay [5], in [6] and in [8] was “inactive” in each case. In addition, the outcome in assay [2] was inactive. Moreover, in assay [3], the activity change, negative = inhibition was 9.34% (inactive). Also, the max response in [3] (setting [11]) came out at 0.529%; in [3] (setting [12]), 11.7%.

Consider `C#C[C@]1(OC(C)=O)CCC2C3CCC4=CC(=O)CCC4C3CC[C@]21C` (stereo not given in full), for which the Potency entry in assay [1], in [9], in assay [10], in assay [4], in [5] and in assay [6] was “inactive” in each case. Further, the molecule was classed as inactive in [2]. The activity change, negative = inhibition in assay [3] was -18.5% (inactive). For the same molecule, the max response in assay [3] (setting [11]) is -10.7%; in assay [3] (setting [12]), -26.2%.

As to `CC(=O)Oc1ccc2c(c1)CCC1C2CC[C@]2(C)C(OC(C)=O)CCC12` (stereo not given in full), the molecule was classed as inactive in assay [2]. Moreover, the activity change, negative = inhibition in assay [3] is -2.53% (inactive). The max response in assay [3] (setting [11]) was 4%; in [3] (setting [12]), 4.34%. Further, the Potency result in assay [4], in assay [5], in assay [6] and in assay [8] was “inactive” each time.

With `CC1(C)C=CC(=O)[C@]2(C)C1CC(=O)[C@]1(C)C2CC[C@@]2(C)C(c3ccoc3)OC(=O)C3OC321` (stereo not given in full), the Potency in assay [7] is 2 µM (active). Moreover, the Potency result in [1], in assay [10], in assay [4], in assay [5], in [6] and in assay [8] was “inactive” each time. Moreover, the molecule was called inactive in assay [2]. In addition, the activity change, negative = inhibition in assay [3] was -11.5% (inactive). Further, the max response in assay [3] (setting [11]) is -7.57%; in assay [3] (setting [12]), -18.1%.

Turning to `COc1ccc(-c2cc(=O)c3c(OC)c(OC)c(OC)c(OC)c3o2)cc1`, the Potency in assay [7] was 12.6 µM (active). For the same molecule, the Potency entry in assay [1], in assay [9], in assay [4] and in [5] was “inactive” throughout. For the same molecule, in assay [2], the molecule was called inactive. Also, the activity change, negative = inhibition in [3] was -5.75% (inactive). Further, the max response was -19.4% in [3] (setting [11]) and -24.9% in [3] (setting [12]).

The record behind these values is PubChem BioAssay (NCATS).
